Reference: PubChem BioAssay (NCATS)
Values joined by “and” are separate entries in the source; they are usually repeats but may differ in a detail not shown here. Identical values can stand only once. Inconclusive results are not listed. Where a call stands in place of a potency, no number is given. Values without a mark were called inactive. Active and inactive are the calls of the source. Unless noted, the call rests on the fitted dose curve.

System: not listed separately
Test: qHTS assay for small molecule activators of the p53 signaling pathway (AID 651743; active means well fitted activation curve with a large enough effect in the signal ratio, not every such curve was filed as active; the % refers to the signal ratio)
Settings: HCT-116 p53RE-bla, beta-lactamase FRET ratio, 16 h; activation: active compounds read high
In short: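 Agonist-mode quantitative HTS in HCT-116 cells carrying a p53-response-element beta-lactamase reporter; 16 h compound treatment at 37 C, then FRET substrate loading for 2 h at room temperature and fluorescence read.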

| SMILES | activation |
| --- | --- |
| CN(C)C=O | -4.49% and -0.185% and 0.579% |
| CCCCOCCO | -0.263% and -0.796% and -1.77% |
| CC(=O)OC/C=C(\C)CCC=C(C)C | -0.898% and 4.78% |

System: not listed separately
Test: qHTS assay for small molecule activators of the nuclear factor-kappa B (NF-kB) signaling pathway (AID 651749; active means well fitted activation curve with a large enough effect in the signal ratio; the % refers to the signal ratio)
Settings: NF-kB-bla ME-180 cells, beta-lactamase FRET ratio, 16 h; active compounds read high
In short: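 Human ME-180 cervical cells with an NF-kB-bla construct; compounds added via 23 nL pin transfer, DMSO as vehicle; incubation 16 hr. Reporter activity measured by FRET disruption.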

| SMILES | activation |
| --- | --- |
| ClCCCl | -0.0783% and -1.06% and -1.29% |
| CCC(O)OC(O)CC (stereo not given) | 0.14% [middle of 4 runs] |
| C=Cc1ccccc1Cl | -1.19% |
| c1ccc2c(c1)c1cccc3ccc4cccc2c4c31 | 2.08% and 3.95% |
| Cc1cccc([N+](=O)[O-])c1C | -0.813% and -0.315% |
| CC(C)=CCCC(C)CCO (stereo not given) | 0.223% and -0.597% |
| CCO[Si](CCCN)(OCC)OCC | -0.737% and -1.24% |
| Clc1cc(Cl)c(Cl)cc1Cl | 0.515% and -2% |
| CCO | -0.227% |
| CCCCC(CC)CN (stereo not given) | -0.627% and -0.116% |
| O=NO | -0.475% and 1.4% |
| Nc1ccc(Cl)cc1Cl | 0.288% and 1.41% |
| CCC(C)c1ccccc1O (stereo not given) | 0.327% and -0.174% and -0.563% |
| CN(C)C=O | 0.506% and -0.104% and -1.7% |
| CCCCOCCO | 0.401% and -0.541% and 0.482% |

System: not listed separately
Test: qHTS assay for small molecule disruptors of the mitochondrial membrane potential - 1 hr assay (AID 651754); further: nearly all actives have a fitted effect of over 35% in size
Settings: series mostly up to 92.2 µM
In short: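 Mitochondrial potential in living HepG2 cells after 1 hr compound treatment at 37C was read with Mito-MPS dye added for a further 30 min. Red aggregate and green monomer fluorescence were measured; loss of potential leaves dye as cytoplasmic monomers.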

| SMILES | Potency |
| --- | --- |
| COc1ccc2nc(N)sc2c1 | inactive |
| ClCCCl | inactive |
| CCC(O)OC(O)CC (stereo not given) | inactive |
| C=Cc1ccccc1Cl | inactive |
| c1ccc2c(c1)c1cccc3ccc4cccc2c4c31 | inactive |
| Cc1cccc([N+](=O)[O-])c1C | inactive |
| CCCCCCCCO | inactive |
| CC(C)=CCCC(C)CCO (stereo not given) | inactive |
| O=[N+]([O-])c1cccc(Cl)c1Cl | inactive |
| CCO[Si](CCCN)(OCC)OCC | inactive |
| Clc1cc(Cl)c(Cl)cc1Cl | inactive |
| CCO | inactive |
| C=CC(=O)OCCOCCOCCOCCOC(=O)C=C | inactive |
| Clc1cc(Cl)c(Cl)c(Cl)c1Cl | inactive |
| CCCCC(CC)CN (stereo not given) | inactive |
| O=NO | inactive |
| OCCNCCO | inactive |
| Nc1ccc(Cl)cc1Cl | inactive |
| CCC(C)c1ccccc1O (stereo not given) | inactive |
| CC1=CC(C)(C)Nc2ccccc21 | inactive |
| Cc1ccc(N)c([N+](=O)[O-])c1 | inactive |
| CCCCOCCO | inactive |
| CC(=O)OC/C=C(\C)CCC=C(C)C | inactive |

System: not listed separately
Test: qHTS assay for small molecule disruptors of the mitochondrial membrane potential - 5 hr assay (AID 651755); further: nearly all actives have a fitted effect of over 40% in size
Settings: JC-1-type ratio dye; series mostly up to 92.2 µM
In short: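 Seed HepG2 overnight, add compound, incubate 5 hr at 37C and 5% CO2, stain 30 min with Mito-MPS, then measure monomer (490/535 nm) and aggregate (540/590 nm) fluorescence.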

| SMILES | Potency |
| --- | --- |
| CCCN(CCC)C(=O)SCC | inactive |
| COc1ccc2nc(N)sc2c1 | inactive |
| ClCCCl | inactive |
| CCC(O)OC(O)CC (stereo not given) | inactive |
| C=Cc1ccccc1Cl | inactive |
| c1ccc2c(c1)c1cccc3ccc4cccc2c4c31 | inactive |
| Cc1cccc([N+](=O)[O-])c1C | inactive |
| CCCCCCCCO | inactive |
| CC(C)=CCCC(C)CCO (stereo not given) | inactive |
| O=[N+]([O-])c1cccc(Cl)c1Cl | inactive |
| CCO[Si](CCCN)(OCC)OCC | inactive |
| Clc1cc(Cl)c(Cl)cc1Cl | inactive |
| CCO | inactive |
| C=CC(=O)OCCOCCOCCOCCOC(=O)C=C | inactive |
| Clc1cc(Cl)c(Cl)c(Cl)c1Cl | inactive |
| CCCCC(CC)CN (stereo not given) | inactive |
| O=NO | inactive |
| c1ccc2c(c1)[nH]c1ccccc12 | inactive |
| OCCNCCO | inactive |
| Nc1ccc(Cl)cc1Cl | inactive |
| CCC(C)c1ccccc1O (stereo not given) | inactive |
| CC1=CC(C)(C)Nc2ccccc21 | inactive |
| Cc1ccc(N)c([N+](=O)[O-])c1 | inactive |
| CCCCOCCO | inactive |
| CC(=O)OC/C=C(\C)CCC=C(C)C | inactive |

Target: Tumor necrosis factor (Homo sapiens) (UniProt P01375)
Test: qHTS assay to identify small molecules that stimulate Tumor Necrosis Factor-alpha (TNF-alpha) secretion (AID 651757; active means well fitted curve in the direction sought with a large enough effect in the signal ratio; the % refers to the signal ratio)
Settings: Human cells, HTRF 665/615 ratio; series mostly up to 92.2 µM
In short: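 Secreted TNF-alpha quantified by TR-FRET sandwich of two labeled anti-TNF-alpha antibodies, incubated 3 hr at room temperature. Preceded by 17 hr, 37 C compound treatment of THP-1 cells at 3000 cells/well.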

Tumor necrosis factor (Homo sapiens), sequence (P01375 whole entry, looked up): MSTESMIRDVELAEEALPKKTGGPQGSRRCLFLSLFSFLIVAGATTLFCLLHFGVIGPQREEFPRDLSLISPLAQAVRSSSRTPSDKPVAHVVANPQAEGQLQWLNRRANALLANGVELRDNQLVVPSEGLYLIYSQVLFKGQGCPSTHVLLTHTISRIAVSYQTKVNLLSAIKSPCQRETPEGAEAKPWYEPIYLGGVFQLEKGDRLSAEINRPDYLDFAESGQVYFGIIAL

| SMILES | outcome |
| --- | --- |
| CCCN(CCC)C(=O)SCC | inactive |
| ClCCCl | inactive |
| CCC(O)OC(O)CC (stereo not given) | inactive |
| C=Cc1ccccc1Cl | inactive |
| Cc1cccc([N+](=O)[O-])c1C | inactive |
| CCCCCCCCO | inactive |
| CC(C)=CCCC(C)CCO (stereo not given) | inactive |
| O=[N+]([O-])c1cccc(Cl)c1Cl | inactive |
| CCO[Si](CCCN)(OCC)OCC | inactive |
| Clc1cc(Cl)c(Cl)cc1Cl | inactive |
| CCO | inactive |
| C=CC(=O)OCCOCCOCCOCCOC(=O)C=C | inactive |
| Clc1cc(Cl)c(Cl)c(Cl)c1Cl | inactive |
| CCCCC(CC)CN (stereo not given) | inactive |
| O=NO | inactive |
| c1ccc2c(c1)[nH]c1ccccc12 | inactive |
| OCCNCCO | inactive |
| Nc1ccc(Cl)cc1Cl | inactive |
| CCC(C)c1ccccc1O (stereo not given) | inactive |
| CC1=CC(C)(C)Nc2ccccc21 | inactive |
| CN(C)C=O | inactive |
| Cc1ccc(N)c([N+](=O)[O-])c1 | inactive |
| CCCCOCCO | inactive |
| CC(=O)OC/C=C(\C)CCC=C(C)C | inactive |
